The values that follow come from PubChem BioAssay AID743279 (National Center for Advancing Translational Sciences (NCATS), 2014).

The structures appear in SMILES notation. The campaign covered roughly 360,000 compounds. About 17,000 (4.7%) were called active. Another 5% or so got no clear call; they are omitted. No stated cut-off is given here; in the data, active means activity change below about -50%; inconclusive means mostly about -30% to -49%; inactive means weaker than that. Many of the other results were omitted from the sample, so actives are more common in it than they were.
On the % scale 0 is the no-effect control and ±100 the full control effect.

This test is described as follows: qHTS for Inhibitors of Inflammasome Signaling: IL-1-beta AlphaLISA Primary Screen. As to conditions: THP-1 LPS/ATP IL-1B secretion, 16 h; at 57.5 µM, hits give low values. An excerpt:
Inflammasomes are a set of intracellular multi-protein complexes that enable autocatalytic activation of inflammatory caspases and drive the innate immune response to counter harmful agents. […] A qHTS assay, based on AlphaLISA technology, was developed to screen the Molecular Libraries Small Molecule Repository (MLSMR) to look for novel inflammasome inhibitors. The assay detects IL-1B using AlphaLISA anti-IL-1B acceptor and donor beads. A decreased emission signal, indicating reduced IL-1B secretion, is the desired outcome for this assay. NIH Chemical Genomics Center [NCGC] NIH Molecular Libraries Probe Centers Network [MLPCN] MLPCN Grant: MH095513 Assay Provider: Shyam Biswal Ph.D., Johns Hopkins University Immunity. 2012 Jul 27;37(1):85-95. PMID: 22819042 [2] Curr Pharm Des. 2012;18(16):2320-8. PMID: 22390695
Three microliters containing 3000 THP-1 cells were dispensed into the wells of solid, white, tissue culture treated Greiner 1,536-well plates. Library compounds and positive control, Glyburide, were pin-transferred (23 nL) by a Kalypsys pin-tool equipped with a 1,536-pin array, resulting in final compound concentration ranges of 2.5 nM to 57.5 uM. After 1 hr of cell culture incubation (37 °C, 5% CO2), 1 microL of 1 microg/mL lipopolysaccharide (250 ng/mL, final) and 5 mM ATP (1.25 mM, final) were added to stimulate the cells. After 16 hr of cell culture incubation with the compounds, 1.5 uL of anti-IL-1B acceptor beads (6 ug/mL, final) and biotinylated antibody (0.6 nM, final) were added to the plate, followed by a 1 hr incubation at ambient temperature. To detect the secreted IL-1B, 1.5 uL of AlphaLISA SA-Donor beads (24 ug/mL, final) were added, followed by 30 min of incubation in the dark at ambient temperature. The AlphaLISA signal was read by a PerkinElmer EnVision plate reader with an ultrasensitive luminescence detector and 1536 Plate HTS AlphaScreen aperture (excitation of 680nm and emission of 615nm).
On to `CCOC(=O)[C@]12CCCC=C1N(CCC1=CCCCC1)C(=O)[C@H](CC(=O)NCCCOC)C2`, for which the activity change was 60.5% (inactive).
As for `CCOCCCNc1c(CC)c(C)c(C#N)c2nc3ccccc3n12`, the figure is -7.67% (inactive); as for `O=C(Cc1ccc(S(=O)(=O)N2CCOCC2)s1)NCCOc1ccccc1F`, 6.24% (inactive).
As for `CCCCN1C[C@H](c2ccc(Br)cc2)[C@@H](CC(=O)Nc2ccc(Br)cc2)C1=O`, the figure is -5.58% (inactive).
As to `O=C(/C=C/c1ccco1)Nc1ccc(Oc2ccccc2)cc1`, the activity change was -58.1% (active).
The figure for `CCOc1ccc(S(=O)(=O)N2CCN(C(=S)NCC3CCCO3)CC2)cc1` (centres undefined) is 8.09% (inactive).
The figure for `CCOC(=O)c1c(C)[nH]c2c1-c1ccccc1C(=O)C2=O` is -53.9% (active); for `CN1OC[C@@H]2CN(C(=O)C(C)(C)C)[C@H](c3ccc(-n4ccnc4)cc3)C[C@@H]21` it is -20.8% (inactive); for `CCOc1ccc(OCc2cccc(C(=O)N(CC)CC)c2)cc1` it is 0% (inactive).
In the case of `COc1ccc(/C=C2/C(=O)OCc3cc(OC)c(OC)cc32)c(OC)c1`, the activity change is -74.3% (active).
For `COc1cc2c(cc1CNC[C@H]1O[C@@H](n3cnc(C(N)=O)n3)[C@H](O)[C@@H]1O)OCO2`, the activity change was 3.97% (inactive).
Turning to `CCCCOCCCNC(=O)C[C@@H]1C[C@@]2(C(=O)OC)CCCCC=C2N(CCC2=CCCCC2)C1=O`, the activity change was -57.4% (active).
In the case of `CSCC[C@H](NC(=O)NCCc1ccc(F)cc1)C(=O)O`, the activity change is 3.5% (inactive).
As for `CC(C)(C)OC(=O)NCCCCCNC(=O)c1[nH]cnc1C(=O)Nc1nccs1`, the figure is -8.09% (inactive).
As for `COC(=O)c1cc(NC(=O)Cc2ccccc2[N+](=O)[O-])ccc1Cl`, the figure is 11.8% (inactive); as for `COc1ccc(OC)c(NC(=O)C2(C)CCN2C(=O)Cc2ccccc2)c1` (centres undefined), -87.1% (active); as for `CCCCn1c(N)c(N(CC(C)C)C(=O)c2cnc(C)cn2)c(=O)[nH]c1=O`, -2.8% (inactive).
As for `c1ccc(C(c2ccccc2)N2CCN(Cc3nnnn3C3CCCCC3)CC2)cc1`, the figure is 20.1% (inactive); as for `C[C@H](CO)N1C[C@H](C)[C@H](CN(C)C(=O)Nc2ccc3c(c2)OCO3)Oc2ncc(Br)cc2C1=O`, -12.4% (inactive).
On to `COc1ccc(Nc2cc(Sc3ccc(OC)cc3)ncn2)cc1`, for which the activity change was -73.2% (active).
The figure for `CN(C)CCOC1c2ccccc2-c2ccccc21` is -24.9% (inactive); for `Fc1ccc2[nH]c3c(N4CCN(Cc5ccc6c(c5)OCO6)CC4)ncnc3c2c1` it is -94.7% (active); for `COc1cc(/C=C/C2=CC(C)(C)NC(=S)N2)cc(OC)c1OC` it is -71.3% (active).
As for `CCOC(=O)c1ccn(S(=O)(=O)c2ccc(C)cc2)c1-c1ccccc1`, the figure is 40.2% (inactive); as for `O=C(Nc1c(Br)cc2c(c1Br)Cc1ccccc1-2)C(F)(F)F`, 17.9% (inactive); as for `Cn1c(NN)nc2sc3c(c2c1=O)CCC3`, 26.1% (inactive).
Turning to `COc1ccccc1NC(=O)c1cc(Cl)nc2ccccc12`, the activity change is 46.4% (inactive).
On to `Cc1ccc(NC(=O)C(C)OC(=O)C2CC3CCCC(C2)C3=O)cc1S(=O)(=O)N1CCOCC1` (centres undefined), for which the activity change was 21% (inactive).
The figure for `COc1ccc(Cc2nnc(N/N=C/c3ccccc3O)[nH]c2=O)cc1OC` is -100% (active); for `Cc1cccc(N2CCN(c3ccc(NC(=O)/C=C\C(=O)O)cc3)CC2)c1` it is -21.2% (inactive).
As for `O=C(c1ccc(OC2CCN(C/C=C/c3ccc(F)cc3)CC2)cc1)N1CCCCC1`, the figure is -63.7% (active); as for `CC(C)(CNCC(O)c1ccccc1)N1CCOCC1` (centres undefined), -7.93% (inactive).
In the case of `Cc1cc(=O)oc2c3c(cc(OCC(=O)NCCC(=O)N[C@@H](C)C(=O)O)c12)OC(C)(C)CC3`, the activity change was -0.546% (inactive).
`O=C(/C(=C/c1cccc(Cl)c1)c1nc2ccccc2[nH]1)c1ccccc1`: the activity change was -95.6% (active).
As for `COc1cccc(CNS(=O)(=O)c2ccc3c(c2)CC(C)N3C(C)=O)c1` (centres undefined), the figure is 4.38% (inactive); as for `CC(C)CNS(=O)(=O)c1ccc(C(=O)Nc2ccc3c(c2)OCO3)cc1`, -5.7% (inactive); as for `Cc1ccc(C(CNC(=O)Nc2cccc(C)c2)N2CCN(C)CC2)cc1` (centres undefined), -20.1% (inactive).
As for `O=c1cc(CN2CCCCCCC2)c2c(ccc3ccccc32)o1`, the figure is 25.6% (inactive).
As for `Cc1ccccc1S(=O)(=O)NC(=O)C1(C)CCN1C(=O)C1(c2ccccc2)CCCC1` (centres undefined), the figure is 31.4% (inactive).
As to `Cc1nn(C(C)C(=O)NCCC2=CCCCC2)c(=O)c2nn(-c3ccccc3)c(C)c12` (centres undefined), the activity change is 14.5% (inactive).
As for `Cc1cccc(C2c3[nH]c4ccccc4c3CCN2C(=O)c2cc(-c3cccn3C)n[nH]2)n1` (centres undefined), the figure is -60% (active); as for `CCN(C(=O)CSc1ncn[nH]1)c1cccc2ccccc12`, 19.5% (inactive).
As for `Cn1nccc1NC(=O)Nc1ccc(OC(F)(F)F)cc1`, the figure is 1.91% (inactive); as for `O=C(NC1CCCC1)C1c2ccccc2OCC(=O)N1CC(F)(F)F` (centres undefined), 35.1% (inactive).
As for `O=C1NC[C@@H](CCCCN2CCN(CCc3ccc(O)cc3)C(=O)C2=O)N(CC2CCCCC2)C1=O`, the figure is 24.5% (inactive); as for `CC(=O)OC1CCC2C3CCC4=C(CC(F)C(=O)C4)C3CCC12C` (centres undefined), 5.77% (inactive); as for `CCCCCCCCCCCCCCCC(=O)OC/C=C(C)/C=C/C=C(C)/C=C/C1=C(C)CCCC1(C)C`, -8.52% (inactive).
Regarding `C[C@@H]1CN([C@@H](C)CO)C(=O)c2cc(Br)cnc2O[C@H]1CN(C)Cc1ccc(-c2ccccc2)cc1`, the activity change is -13.1% (inactive).
As for `CC(C)CN(C(=O)Cn1c(=O)cnc2ccccc21)C1CCS(=O)(=O)C1` (centres undefined), the figure is 5.99% (inactive); as for `C[C@]12CCC(=O)C=C1C=CC1C2CC[C@@]2(C)C1CC[C@@]21CCC(=O)O1` (some centres undefined), -21.4% (inactive).
Turning to `O=C(CCC(=O)OCc1ccc(Cl)cc1)Nc1ccccc1`, the activity change was 15% (inactive).
As for `CCC(=O)Nc1ccc(Nc2nc(Cl)nc(Nc3ccc(NC(=O)CC)cc3)n2)cc1`, the activity change is -8.11% (inactive).
The figure for `CC(=O)Nc1ccccc1OC(C)C(=O)N1CCC(C)CC1` (centres undefined) is 26.5% (inactive).
As for `Cc1cc(OCCCC(=O)Nc2cc(S(=O)(=O)N3CCOCC3)ccc2N2CCOCC2)ccc1Cl`, the figure is -1.02% (inactive); as for `CCCCNC(=O)CCn1c(=O)c2ccccc2n(Cc2cc(C)ccc2C)c1=O`, -9.41% (inactive); as for `Clc1c(OCCCn2ccnc2)ccc2ccccc12`, -77% (active).
Consider `COc1ccc(NC(=O)CC2SC(N3CCCCC3)=NC2=O)cc1OC` (centres undefined), for which the activity change was 3.71% (inactive).
The figure for `COc1ccc(-c2cc(-c3ccc(N)cc3)nc(N)c2C#N)cc1OC` is 0% (inactive); for `COC(=O)c1sccc1N/N=C(\C)c1ccc(F)c(Cl)c1` it is 13.1% (inactive).
For the compound `O=C(Cn1cc(-c2nnnn2-c2ccc(Cl)cc2)c(=O)c2ccccc21)c1ccccc1`, the activity change is 33.2% (inactive).
Consider `O=C1[C@H]2[C@@H](c3ccc(Cl)cc3)N3C(=O)N(c4cccc(F)c4)C(=O)[C@@]3(Cc3ccccc3)[C@H]2C(=O)N1C1CCCCC1`, for which the activity change is -4.9% (inactive).
As for `CCOC(=O)C(=Cc1ccccc1)C(=O)c1ccccc1`, the figure is -98.2% (active).
Regarding `O=C(Nc1ccc(-c2csc(Nc3cccc(C(F)(F)F)c3)n2)cc1)c1cccc(C(F)(F)F)c1`, the activity change is 11.4% (inactive).
`O=P(c1ccc2c(c1)OCCO2)(N1CCOCC1)N1CCOCC1`: the activity change was 8.69% (inactive).
The figure for `Cc1cc(/C=C2/SC(=O)N(CC(=O)N3CCCC3)C2=O)ccc1N1CCOCC1` is -23.5% (inactive).
In the case of `NC1=NC(=O)S/C1=C\c1ccc(O)cc1`, the activity change is -9.74% (inactive).
As for `CC(C)(C)C(=O)c1c(N)[nH]c(C(=O)c2ccccc2)c1-c1ccc(F)cc1`, the figure is 19.8% (inactive); as for `Cc1cc(C)c2[nH]c(=O)c(C(c3nnnn3Cc3ccc4c(c3)OCO4)N3CCCC3)cc2c1` (centres undefined), -10.3% (inactive).
On to `CCN(CC)CCCNC(=O)Cn1cnc2sc(C)c(S(=O)(=O)N3CCN(c4ncccn4)CC3)c2c1=O`, for which the activity change was 18.1% (inactive).
As for `CCn1c(SCC(=O)NCC2CCCO2)nc2ccccc21` (centres undefined), the figure is 31.3% (inactive); as for `CCN(CC)CCCNC(=O)c1cc(-c2cccc(Cl)c2)on1`, -5.59% (inactive); as for `O=S1(=O)CC(N2CCSCC2)CN1Cc1cn(Cc2cccc(Cl)c2)nn1` (centres undefined), -25.6% (inactive).
As for `O=C(c1ccc(C(F)(F)F)cc1)N1CCC(=O)N([C@H](COCc2ccccc2)Cc2ccccc2)CC1`, the figure is -29.6% (inactive); as for `CSc1ncnc2c1ncn2CCCNCC1CCCCC1`, 16.5% (inactive).
As for `CN(C)CCOc1ccc(Cl)cc1C(C)(C)C`, the figure is -13.6% (inactive); as for `CCOC(=O)C(C(=O)OCC)C(C#N)c1ccccc1` (centres undefined), -20.8% (inactive).
With `COc1ccc(/C=C(\C#N)c2c[nH]c3ccccc23)cc1`, the activity change is -102% (active).
The figure for `CN(Cc1ccccc1)C(=O)CCC1CCN(C(=O)c2ccco2)CC1` is -7.63% (inactive); for `CC(=O)NN=C(C)c1ccc(NC(=O)C2CC2)cc1` it is -22.8% (inactive); for `COc1cccc(OCC(=O)NCCS(=O)(=O)N2CCN(c3ccccc3)CC2)c1` it is 21% (inactive).
As for `Cc1ccccc1NC(=O)CSc1nc2ccc(Nc3nc(N4CCOCC4)nc(N4CCOCC4)n3)cc2s1`, the figure is 0% (inactive); as for `COc1cccc(Nc2nc(N)c([N+](=O)[O-])c(NCc3ccco3)n2)c1`, -69.4% (active); as for `COCCCNc1ccn2nc(-c3ccc(CC(C)C)cc3)cc2n1`, 47% (inactive).
`O=C(C1=C[C@H](C2CC2)C[C@H](OCc2ccc(CO)cc2)O1)N1CCN(Cc2ccccc2)CC1`: the activity change was -22.6% (inactive).
The figure for `CCc1nc2c(OCc3ccc(Cl)cc3Cl)cccn2c1N(C)C(=O)C(C)C` is -84.1% (active); for `CCCn1nnnc1NC(=O)COc1ccc(Cl)cc1C` it is -5.09% (inactive).
For `O=C(NNc1c2ccccc2nc2ccccc12)c1cc2ccccc2cc1O`, the activity change was -60.2% (active).
The figure for `COc1ccc(NC(=O)CN(C)C(=O)c2cc(C)oc2C)cc1` is 24% (inactive); for `O=C(CCc1ccc(O)cc1)NN=Cc1cc(Br)ccc1O` it is 137% (inactive).
